Screening results (PubChem BioAssay)
The list is not random: actives were taken first. Their share in the collection is about 4.1%.
DAX1 inh-1 – inhibitors of human orphan nuclear receptor DAX1 (NR0B1); P51843; HEK293 Gal4-DAX1 luciferase reporter, luminescence; inhibition, % at 6.75 µM; AID 504766; actives 0.99% (n = 340,000);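 active means inhibition above the mean over all tested compounds plus 3 SD, cut at about 4.2% in these data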;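 further: 0% = DAX1-transfected cells with DMSO and 100% = empty-vector control cells with DMSO; inhibition shows as a rise in luminescence from relieved DAX1 repression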
Target sequence (P51843 207-470 limits assumed): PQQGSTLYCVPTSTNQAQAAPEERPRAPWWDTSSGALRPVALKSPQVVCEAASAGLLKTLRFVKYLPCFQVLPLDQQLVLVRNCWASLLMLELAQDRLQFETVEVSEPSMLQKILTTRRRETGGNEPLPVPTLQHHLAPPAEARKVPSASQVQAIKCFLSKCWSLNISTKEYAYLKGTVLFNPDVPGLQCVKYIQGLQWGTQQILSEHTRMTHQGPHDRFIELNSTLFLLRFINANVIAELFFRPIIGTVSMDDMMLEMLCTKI
hgDAF-12 ag – agonists of H. glycines DAF-12 nuclear receptor. AID 687014. activation, % at 6.8 µM. actives 1.8% (n = 370,000). HEK293 GAL4-hgDAF12 UAS-luciferase reporter, agonist luminescence; normalized to butyrate control;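 active means activation above a cutoff set at the mean of all screened compounds plus 3 SD, cut at about 10% in these data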;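 further: 0% = DMSO wells and 100% = sodium butyrate wells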
DAX1 inh-2 – inhibitors of DAX1 repression of SF-1 activated StAR promoter | HEK293T StAR-luciferase reporter, SF-1/DAX-1 repression relief | inhibition, % at 6.8 µM | actives 1.1% (n = 370,000) | AID 652010;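 active means inhibition above the mean over all tested compounds plus 3 SD, cut at about 3.6% in these data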;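 further: 0% = DAX-1 cells with DMSO and 100% = cells lacking DAX-1 with DMSO; higher inhibition means more luminescence from relief of DAX-1 repression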
PolyA inhibitor – inhibitors of polyadenylation in S. cerevisiae | S. cerevisiae SKY197-pL101 polyadenylation reporter, beta-gal luminescence; efflux-impaired pdr1/pdr3 knockout yeast; score 100 = 6 SD above DMSO | activity score, % at 12 µM | actives 0.02% (n = 300,000) | AID 1875;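 active means lowest replicate activity score at least 50, where 100 means six control SD above control mean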;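 further: yeast exposed to compound for 9 h at 30 °C; higher score means more reporter readthrough which indicates perturbed polyadenylation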
hcDAF-12 act – activates DAF-12 receptor from parasite H. contortus. HEK293 hcDAF-12 lit1-tk-luc reporter, luminescence; 0% DMSO, 100% Δ7-dafachronic acid. actives 1.4% (n = 370,000). activation, % at 6.8 µM. AID 652067;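 active means activation above the mean of all tested compounds plus 3 SD, cut at about 5.5% in these data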;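 further: 100% = response to 3 µM Δ7-dafachronic acid high control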
ssDAF12 agonist – activators of S. stercoralis DAF-12 nuclear receptor; HEK293 ssDAF-12/GRIP1 lit1-tk-luc reporter, luminescence; % of 3 µM dafachronic acid response; AID 652126; actives 1% (n = 370,000); activation, % at 6.8 µM;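 active means activation above the mean over all tested compounds plus 3 SD, cut at about 0.9% in these data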;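 further: 0% = DMSO-only wells and 100% = 3 µM delta7-dafachronic acid wells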
Active calls of the source: *; . = no result given.

SMILES	DAX1 inh-1	hgDAF-12 ag	DAX1 inh-2	PolyA inhibitor	hcDAF-12 act	ssDAF12 agonist
COCCNc1c(-c2ccc(OC)c(OC)c2)nc2ccc(Cl)cn12	-1.6	-3.8	-0.2	-12.8	-3.8	-1.9
Cc1ccc(C(=O)Nc2nc3ccc(S(C)(=O)=O)cc3s2)o1	1.2	11.7*	0.3	2.7	1.7	-0.9
O=C(Nc1nccs1)c1ccc(N2C(=O)[C@@H]3[C@H](C2=O)[C@H]2C=C[C@@H]3C2)cc1	4.5*	12.1*	2.6	5.2	2.3	-0.9
Cc1c(OCC(=O)N[C@H](C(=O)O)c2ccccc2)ccc2c3c(c(=O)oc12)CCCC3	4.3*	-1.2	0.1	1.3	0.2	-1.3
O=C(NNC1CC(=O)N(c2ccccc2)C1=O)c1cccnc1 (stereo not given)	1.2	1.9	-0.2	4.5	-0.1	-1.3
O=C1CC[C@@H]2CC3(C[C@@H]4CCN1[C@H]24)Nc1ccccc1NC3=NC1CCCCC1 (stereo not given in full)	5.2*	1.5	-0.1	.	-1.3	-1.0
COC(=O)C[C@H]1CC[C@@H]2[C@H](COc3ccc(NC(=O)NCc4ccccc4)cc3C(=O)N2C)O1	.	0.7	-0.6	.	-0.5	-1.1
COc1cccc(-c2ccc(CC[C@H]3O[C@H]4CC[C@H](CO)O[C@H]4C[C@H]3NS(C)(=O)=O)cc2)c1	.	0.2	-0.5	.	-1.3	-0.9
COc1cccc(/C=C2\SC(=S)N(N3C(=O)CCCC3=O)C2=O)c1	5.7*	0.1	0.4	-10.2	-0.8	-1.1
COc1cccc(CN(c2ccc3c(c2)CCC3)S(=O)(=O)c2ccc(-n3cnnn3)c(OC)c2)c1	0.0	-2.3	0.4	18.7	-1.8	-1.9
Nc1nc(-c2ccccc2)c(N=Nc2cccnc2)s1	-0.2	0.6	-3.5	-22.0	-1.3	-2.0
CC(C)=NOC(=O)c1c(C)noc1-c1snnc1C	0.6	-1.8	-0.4	-6.0	-1.1	-1.6
O=C(CSc1nnc(NC(=O)c2ccccc2F)s1)Nc1ccccc1F	2.5	12.6*	3.4	6.8	1.7	-1.6
c1ccc(NN=C2c3ccccc3-c3ccccc32)cc1	0.2	2.0	0.3	.	5.7*	0.7
O=C1C(=Cc2cccc(F)c2)Cc2ccccc21	.	13.1*	-0.3	.	-1.2	-1.4
O=C(Nc1cccnc1)Nc1cccc([N+](=O)[O-])c1	1.1	2.2	-0.4	5.1	6.5*	-1.2
COc1ccc(Cc2c(-c3ccc(F)cc3)nc3cc(C)c(Br)c(C)n23)c(C)c1	.	10.0	1.3	.	5.7*	2.2*
O=C(NNC(=O)c1cc2cc(Br)ccc2oc1=O)c1ccc(O)cc1	-0.3	-1.9	0.4	-14.4	0.7	2.5*
CCOC(=O)c1cnc2c(ccc3ccccc32)c1NCCCN(C)C	8.1*	13.1*	1.4	-4.6	2.4	0.2
Cc1ccc(-c2cc(=O)c3ccccc3[nH]2)cc1	3.0	3.7	0.1	-12.1	1.1	-0.9
O=C(N/N=C/c1c(Cl)cccc1Cl)c1cccc(F)c1	0.3	.	.	-3.8	.	.
CCCc1ccc(-c2cc(NC(=O)Cc3c(C)[nH]c4ccccc34)ccc2N(C)c2cccnc2)cc1	.	4.5	0.3	.	-0.6	0.2
CCC(C)n1c(/C=C/c2ccccc2)nc2ccccc21 (stereo not given)	-0.6	3.5	0.5	13.7	1.6	-0.7
CC(C)(C)C(=O)OC12CCCN(C1)/C(=C/c1cccc(Cl)c1)C2 (stereo not given)	.	2.7	0.9	.	-1.3	-1.0
CC(C)(C)OC(=O)N1CCC[C@@H]1C(=O)N1CCC[C@@H]1C(=O)NCc1ccccc1	.	-1.0	-1.0	.	-1.5	-1.0
SMILES	DAX1 inh-1	hgDAF-12 ag	DAX1 inh-2	PolyA inhibitor	hcDAF-12 act	ssDAF12 agonist
O=C(COc1ccc(C2SCCS2)cc1)NNC(=O)C(Cl)Cl	5.9*	1.2	0.2	-9.8	0.1	0.1
O=C(CSc1nnc(CNC(=O)c2ccccc2)o1)NCC1CCCO1 (stereo not given)	0.4	-0.4	-0.9	-4.1	-2.2	-0.4
Cc1ccccc1N=C1Nc2ccccc2N[C@]12C[C@H]1CCC(=O)N3CC[C@@H](C2)[C@@H]13	-0.3	1.5	1.1	.	2.7	0.1
CN1CCN(C(=O)c2cc(-c3ccccc3)on2)CC1	0.1	3.6	1.2	4.0	0.6	-0.8
CCCN1C(=O)C(=O)N(CC(=O)c2cc(C)n(C3CC3)c2C)C1=O	1.5	10.0	3.8*	.	3.4	-0.8
CCOC(=O)[C@@]12CCC3=C1N(CCC3)C(=O)[C@H](CC(=O)N1CCCCC1)C2	.	-2.9	-0.9	.	-1.0	-0.9
COc1ccc(C(=O)Cn2nnc(-c3ccccc3F)n2)cc1	1.5	1.5	0.5	-1.1	-2.0	-1.2
